# From publication PMC7862700, “An all-to-all approach to the identification of sequence-specific readers for epigenetic DNA modifications on cytosine”
# How the values were obtained:
# Assay in all cases: DAPPL (digital affinity profiling via proximity ligation, sequencing); 10 mM Tris-HCl pH 7.5, 50 mM NaCl, 1 mM DTT, 4% glycerol, room temperature, 30 min; GST-TFs on glutathione beads, 16-mer random dsDNA library, 0.1% formaldehyde crosslink after washing; high values mean tight binding
# FLI1 = target: T1, FLI1 (Homo sapiens, UniProt Q01543 1-452); settings: protein: recombinant; tags: N-terminal GST; dsDNA, one strand shown
# T1 sequence: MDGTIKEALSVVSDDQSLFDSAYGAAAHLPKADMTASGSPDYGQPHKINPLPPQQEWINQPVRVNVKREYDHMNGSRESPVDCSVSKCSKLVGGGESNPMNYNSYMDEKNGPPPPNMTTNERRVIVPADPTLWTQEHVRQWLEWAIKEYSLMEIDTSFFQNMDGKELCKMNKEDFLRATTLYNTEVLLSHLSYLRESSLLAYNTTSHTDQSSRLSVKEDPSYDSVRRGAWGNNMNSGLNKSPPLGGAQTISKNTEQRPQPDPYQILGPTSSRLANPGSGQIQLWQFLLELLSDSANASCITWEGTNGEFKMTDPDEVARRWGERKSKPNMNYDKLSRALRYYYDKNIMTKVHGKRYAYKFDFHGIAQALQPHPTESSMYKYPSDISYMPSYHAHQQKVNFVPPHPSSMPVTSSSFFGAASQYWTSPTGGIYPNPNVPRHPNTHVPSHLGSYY
# Method in brief: (§1)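 After expression in yeast as GST fusions, human transcription factors were bound to glutathione beads, DNA-barcoded and mixed with a tag-only sample. The pools were incubated with 200 nmole of a 16-mer random double-stranded DNA library in Tris/NaCl/DTT/glycerol buffer (30 min, room temperature), washed and crosslinked with 0.1% formaldehyde. Proximity ligation with BsaI/T4 ligase ran for 1 h at 37 °C, before PCR amplification and sequencing on an Illumina NextSeq500. Binding signal is a hexamer's read frequency for a factor divided by its frequency for the tag-only sample.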
# ELK1 = target: T2, ELK1 (Homo sapiens, UniProt P19419 1-428); settings: protein: recombinant; tags: N-terminal GST; dsDNA, one strand shown
# T2 sequence: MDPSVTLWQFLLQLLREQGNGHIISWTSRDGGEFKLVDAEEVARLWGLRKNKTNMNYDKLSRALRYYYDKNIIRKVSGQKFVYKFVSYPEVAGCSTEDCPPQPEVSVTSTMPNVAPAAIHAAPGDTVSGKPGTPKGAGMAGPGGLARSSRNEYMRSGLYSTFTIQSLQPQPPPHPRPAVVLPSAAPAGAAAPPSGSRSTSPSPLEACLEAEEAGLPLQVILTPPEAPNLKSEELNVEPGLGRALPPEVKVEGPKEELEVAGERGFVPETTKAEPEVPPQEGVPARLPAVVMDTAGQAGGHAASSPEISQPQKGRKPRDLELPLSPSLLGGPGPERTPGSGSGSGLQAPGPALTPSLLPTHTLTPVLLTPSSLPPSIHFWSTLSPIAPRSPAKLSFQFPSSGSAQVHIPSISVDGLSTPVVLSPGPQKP
# Method in brief: as §1
# GABPA = target: T3, GABPA (Homo sapiens, UniProt Q06546 1-454); settings: protein: recombinant; tags: N-terminal GST; dsDNA, one strand shown
# T3 sequence: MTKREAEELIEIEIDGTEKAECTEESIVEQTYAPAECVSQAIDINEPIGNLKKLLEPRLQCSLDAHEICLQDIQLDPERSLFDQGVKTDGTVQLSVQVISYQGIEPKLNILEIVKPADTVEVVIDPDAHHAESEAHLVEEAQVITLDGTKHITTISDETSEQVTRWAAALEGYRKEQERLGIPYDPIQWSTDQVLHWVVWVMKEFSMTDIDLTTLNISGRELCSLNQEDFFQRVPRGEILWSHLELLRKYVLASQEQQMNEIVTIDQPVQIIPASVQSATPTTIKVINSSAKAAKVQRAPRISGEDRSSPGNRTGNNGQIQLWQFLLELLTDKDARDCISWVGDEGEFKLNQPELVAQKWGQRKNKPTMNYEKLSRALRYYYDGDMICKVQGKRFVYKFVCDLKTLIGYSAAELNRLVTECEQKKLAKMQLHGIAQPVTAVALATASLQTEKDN
# Method in brief: as §1
# ERG = target: T4, ERG (Homo sapiens, UniProt P11308 1-479); settings: protein: recombinant; tags: N-terminal GST; dsDNA, one strand shown
# T4 sequence: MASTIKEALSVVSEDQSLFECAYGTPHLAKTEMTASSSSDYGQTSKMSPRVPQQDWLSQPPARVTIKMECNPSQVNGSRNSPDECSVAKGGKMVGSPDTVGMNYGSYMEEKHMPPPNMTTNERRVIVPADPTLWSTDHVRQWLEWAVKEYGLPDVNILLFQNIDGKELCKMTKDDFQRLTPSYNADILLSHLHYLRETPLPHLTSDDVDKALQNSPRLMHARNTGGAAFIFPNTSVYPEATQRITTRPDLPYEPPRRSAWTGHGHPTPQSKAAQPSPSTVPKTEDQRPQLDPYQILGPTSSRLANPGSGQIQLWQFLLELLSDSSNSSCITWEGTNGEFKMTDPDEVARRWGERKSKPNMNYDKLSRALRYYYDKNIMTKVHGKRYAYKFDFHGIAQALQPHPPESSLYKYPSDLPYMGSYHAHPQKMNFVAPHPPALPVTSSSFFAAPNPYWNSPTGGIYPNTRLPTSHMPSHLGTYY
# Method in brief: as §1
# ELF1 = ELF1 (Homo sapiens, UniProt P32519 1-619); settings: protein: recombinant; tags: N-terminal GST; dsDNA, one strand shown
# Chain of ELF1 (P32519 whole entry): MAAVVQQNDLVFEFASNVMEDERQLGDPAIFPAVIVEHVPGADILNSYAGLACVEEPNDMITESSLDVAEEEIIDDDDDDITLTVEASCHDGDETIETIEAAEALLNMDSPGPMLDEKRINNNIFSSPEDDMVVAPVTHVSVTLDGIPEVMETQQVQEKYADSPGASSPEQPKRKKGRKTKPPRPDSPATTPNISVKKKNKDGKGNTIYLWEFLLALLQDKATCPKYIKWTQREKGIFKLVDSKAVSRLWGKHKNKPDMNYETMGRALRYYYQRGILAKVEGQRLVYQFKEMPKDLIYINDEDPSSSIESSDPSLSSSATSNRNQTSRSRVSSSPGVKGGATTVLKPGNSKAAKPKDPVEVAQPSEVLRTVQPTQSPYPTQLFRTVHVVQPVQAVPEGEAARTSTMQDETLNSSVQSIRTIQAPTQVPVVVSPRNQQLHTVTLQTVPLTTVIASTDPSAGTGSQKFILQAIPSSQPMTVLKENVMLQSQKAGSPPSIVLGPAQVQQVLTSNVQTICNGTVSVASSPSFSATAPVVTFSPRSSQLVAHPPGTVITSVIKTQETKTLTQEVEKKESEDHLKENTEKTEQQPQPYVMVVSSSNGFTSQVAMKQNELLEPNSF
# Method in brief: as §1
# EHF = target: T5, EHF (Homo sapiens, UniProt Q9NZC4 1-300); settings: protein: recombinant; tags: N-terminal GST; dsDNA, one strand shown
# T5 sequence: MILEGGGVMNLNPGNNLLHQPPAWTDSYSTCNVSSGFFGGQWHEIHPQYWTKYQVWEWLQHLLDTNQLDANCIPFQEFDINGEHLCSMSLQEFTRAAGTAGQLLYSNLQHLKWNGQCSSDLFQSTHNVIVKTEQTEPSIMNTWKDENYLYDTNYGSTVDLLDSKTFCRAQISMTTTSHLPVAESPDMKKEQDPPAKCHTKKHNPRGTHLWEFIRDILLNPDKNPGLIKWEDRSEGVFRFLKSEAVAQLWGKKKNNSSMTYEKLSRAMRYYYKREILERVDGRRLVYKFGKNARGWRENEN
# Method in brief: as §1
# SPI1 = SPI1 (Homo sapiens, UniProt P17947 1-270); settings: protein: recombinant; tags: N-terminal GST; dsDNA, one strand shown
# Method in brief: as §1
# SPIB = SPIB (Homo sapiens, UniProt Q01892 1-262); settings: protein: recombinant; tags: N-terminal GST; dsDNA, one strand shown
# Chain of SPIB (Q01892 whole entry): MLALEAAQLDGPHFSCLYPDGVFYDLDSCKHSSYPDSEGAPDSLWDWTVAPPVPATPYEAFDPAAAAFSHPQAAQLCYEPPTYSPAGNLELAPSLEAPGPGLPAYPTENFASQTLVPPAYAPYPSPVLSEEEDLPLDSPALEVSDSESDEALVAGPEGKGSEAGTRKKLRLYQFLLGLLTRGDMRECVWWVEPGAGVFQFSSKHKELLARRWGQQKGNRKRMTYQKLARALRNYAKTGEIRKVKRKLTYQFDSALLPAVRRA
# Method in brief: as §1
# ELK3 = target: T6, ELK3 (Homo sapiens, UniProt P41970 1-407); settings: protein: recombinant; tags: N-terminal GST; dsDNA, one strand shown
# T6 sequence: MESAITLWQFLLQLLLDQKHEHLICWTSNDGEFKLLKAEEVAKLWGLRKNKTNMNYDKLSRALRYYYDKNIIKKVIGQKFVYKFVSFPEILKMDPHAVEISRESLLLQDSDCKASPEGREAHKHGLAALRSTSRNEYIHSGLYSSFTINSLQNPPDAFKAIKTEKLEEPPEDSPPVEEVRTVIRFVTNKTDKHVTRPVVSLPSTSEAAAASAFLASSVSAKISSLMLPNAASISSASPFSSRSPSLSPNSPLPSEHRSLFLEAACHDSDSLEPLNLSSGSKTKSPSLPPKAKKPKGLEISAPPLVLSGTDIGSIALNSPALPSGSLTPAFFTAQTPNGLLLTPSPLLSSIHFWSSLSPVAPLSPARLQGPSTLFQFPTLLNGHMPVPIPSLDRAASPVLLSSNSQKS
# Method in brief: as §1
# FEV = target: T7, FEV (Homo sapiens, UniProt Q99581 1-238); settings: protein: recombinant; tags: N-terminal GST; dsDNA, one strand shown
# T7 sequence: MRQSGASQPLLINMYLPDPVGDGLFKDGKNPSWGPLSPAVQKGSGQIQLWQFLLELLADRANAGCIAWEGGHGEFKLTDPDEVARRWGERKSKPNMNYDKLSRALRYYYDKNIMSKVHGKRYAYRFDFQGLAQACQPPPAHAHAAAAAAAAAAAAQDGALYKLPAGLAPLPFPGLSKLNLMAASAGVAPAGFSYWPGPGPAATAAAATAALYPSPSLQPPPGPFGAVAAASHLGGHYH
# Method in brief: as §1
# ETV5 = ETV5 (Homo sapiens, UniProt P41161 1-510); settings: protein: recombinant; tags: N-terminal GST; dsDNA, one strand shown
# Chain of ETV5 (P41161 whole entry): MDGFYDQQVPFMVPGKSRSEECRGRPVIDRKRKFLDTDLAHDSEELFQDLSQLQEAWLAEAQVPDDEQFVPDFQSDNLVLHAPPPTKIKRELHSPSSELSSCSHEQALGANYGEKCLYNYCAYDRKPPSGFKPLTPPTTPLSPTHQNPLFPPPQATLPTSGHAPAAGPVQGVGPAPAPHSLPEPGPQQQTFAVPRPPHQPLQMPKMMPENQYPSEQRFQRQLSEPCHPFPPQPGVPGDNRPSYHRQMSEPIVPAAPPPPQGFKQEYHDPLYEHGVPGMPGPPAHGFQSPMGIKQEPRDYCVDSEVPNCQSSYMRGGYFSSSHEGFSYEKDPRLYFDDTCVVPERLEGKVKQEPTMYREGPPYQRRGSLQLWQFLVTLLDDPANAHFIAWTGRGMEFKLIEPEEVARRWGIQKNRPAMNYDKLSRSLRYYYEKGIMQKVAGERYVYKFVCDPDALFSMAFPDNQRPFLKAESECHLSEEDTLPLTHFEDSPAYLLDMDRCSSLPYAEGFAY
# Method in brief: as §1
# HSF1 = HSF1 (Homo sapiens, UniProt Q00613 1-529); settings: protein: recombinant; tags: N-terminal GST; chain copies: 3; dsDNA, one strand shown
# Chain of HSF1 (Q00613 whole entry): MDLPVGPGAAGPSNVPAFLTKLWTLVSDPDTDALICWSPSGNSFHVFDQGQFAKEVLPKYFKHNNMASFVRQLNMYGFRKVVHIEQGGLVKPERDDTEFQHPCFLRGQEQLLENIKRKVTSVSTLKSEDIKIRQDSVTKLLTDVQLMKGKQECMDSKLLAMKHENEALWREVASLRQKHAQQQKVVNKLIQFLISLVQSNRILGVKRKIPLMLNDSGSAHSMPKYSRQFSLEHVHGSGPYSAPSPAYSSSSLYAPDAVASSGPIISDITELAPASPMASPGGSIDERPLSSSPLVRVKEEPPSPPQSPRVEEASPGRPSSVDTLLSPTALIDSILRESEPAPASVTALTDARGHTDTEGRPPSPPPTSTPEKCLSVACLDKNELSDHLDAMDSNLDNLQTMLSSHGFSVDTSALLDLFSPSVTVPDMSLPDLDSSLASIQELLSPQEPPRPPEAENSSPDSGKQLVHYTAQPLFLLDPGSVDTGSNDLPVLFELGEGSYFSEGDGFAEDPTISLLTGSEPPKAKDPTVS
# Method in brief: as §1
# SPIC = target: T8, SPIC (Homo sapiens, UniProt Q8N5J4 1-248); settings: protein: recombinant; tags: N-terminal GST; dsDNA, one strand shown
# T8 sequence: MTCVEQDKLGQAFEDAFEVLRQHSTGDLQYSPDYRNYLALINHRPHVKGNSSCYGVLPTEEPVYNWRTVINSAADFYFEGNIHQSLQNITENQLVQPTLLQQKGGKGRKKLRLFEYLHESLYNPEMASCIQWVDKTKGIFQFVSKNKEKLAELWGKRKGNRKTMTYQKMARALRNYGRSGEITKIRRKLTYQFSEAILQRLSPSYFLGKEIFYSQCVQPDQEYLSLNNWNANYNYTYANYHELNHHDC
# Method in brief: as §1
# ELF4 = ELF4 (Homo sapiens, UniProt Q99607 1-663); settings: protein: recombinant; tags: N-terminal GST; dsDNA, one strand shown
# Chain of ELF4 (Q99607 whole entry): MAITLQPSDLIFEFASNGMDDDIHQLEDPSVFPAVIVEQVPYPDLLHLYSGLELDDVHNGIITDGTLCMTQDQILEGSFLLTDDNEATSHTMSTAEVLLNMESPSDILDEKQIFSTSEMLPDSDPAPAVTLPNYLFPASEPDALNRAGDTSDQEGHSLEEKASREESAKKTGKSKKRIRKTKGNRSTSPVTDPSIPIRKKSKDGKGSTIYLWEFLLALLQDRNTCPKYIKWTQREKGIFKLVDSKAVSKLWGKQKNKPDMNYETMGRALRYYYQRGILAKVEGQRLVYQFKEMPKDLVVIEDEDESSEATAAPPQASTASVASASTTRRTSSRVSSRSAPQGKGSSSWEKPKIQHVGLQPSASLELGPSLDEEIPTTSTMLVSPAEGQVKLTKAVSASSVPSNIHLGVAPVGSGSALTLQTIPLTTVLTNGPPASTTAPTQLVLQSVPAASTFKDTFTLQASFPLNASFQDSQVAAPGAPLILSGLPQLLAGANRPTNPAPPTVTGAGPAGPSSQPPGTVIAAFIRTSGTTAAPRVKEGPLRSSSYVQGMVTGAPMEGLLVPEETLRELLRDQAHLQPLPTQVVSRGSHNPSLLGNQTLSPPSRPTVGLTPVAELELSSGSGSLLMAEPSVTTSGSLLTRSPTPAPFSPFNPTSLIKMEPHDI
# Method in brief: as §1
# ELK4 = target: T9, ELK4 (Homo sapiens, UniProt P28324-2 1-405); settings: protein: recombinant; tags: N-terminal GST; dsDNA, one strand shown
# T9 sequence: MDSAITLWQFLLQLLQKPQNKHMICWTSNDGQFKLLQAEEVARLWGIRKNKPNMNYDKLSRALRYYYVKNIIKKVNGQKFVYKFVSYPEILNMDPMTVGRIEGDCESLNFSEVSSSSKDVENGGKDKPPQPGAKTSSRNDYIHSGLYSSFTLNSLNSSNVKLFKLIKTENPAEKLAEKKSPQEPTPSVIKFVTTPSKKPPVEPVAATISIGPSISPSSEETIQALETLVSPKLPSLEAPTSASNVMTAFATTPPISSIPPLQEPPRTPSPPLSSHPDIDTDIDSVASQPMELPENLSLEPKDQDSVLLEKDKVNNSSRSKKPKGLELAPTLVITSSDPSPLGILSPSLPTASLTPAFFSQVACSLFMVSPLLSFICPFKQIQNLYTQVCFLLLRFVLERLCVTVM
# Method in brief: as §1
# ETV2 = target: T10, ETV2 (Homo sapiens, UniProt O00321 1-342); settings: protein: recombinant; tags: N-terminal GST; dsDNA, one strand shown
# T10 sequence: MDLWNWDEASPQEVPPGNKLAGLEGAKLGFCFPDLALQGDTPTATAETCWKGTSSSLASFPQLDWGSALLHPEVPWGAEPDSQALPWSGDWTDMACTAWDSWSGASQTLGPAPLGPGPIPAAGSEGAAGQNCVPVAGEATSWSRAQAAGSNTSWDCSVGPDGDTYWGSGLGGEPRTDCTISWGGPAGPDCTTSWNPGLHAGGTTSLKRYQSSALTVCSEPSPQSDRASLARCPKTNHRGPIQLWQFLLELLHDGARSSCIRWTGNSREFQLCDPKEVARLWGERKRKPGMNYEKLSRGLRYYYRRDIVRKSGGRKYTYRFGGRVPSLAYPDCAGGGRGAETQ
# Method in brief: as §1
# ELF3 = target: T11, ELF3 (Homo sapiens, UniProt P78545 1-371); settings: protein: recombinant; tags: N-terminal GST; dsDNA, one strand shown
# T11 sequence: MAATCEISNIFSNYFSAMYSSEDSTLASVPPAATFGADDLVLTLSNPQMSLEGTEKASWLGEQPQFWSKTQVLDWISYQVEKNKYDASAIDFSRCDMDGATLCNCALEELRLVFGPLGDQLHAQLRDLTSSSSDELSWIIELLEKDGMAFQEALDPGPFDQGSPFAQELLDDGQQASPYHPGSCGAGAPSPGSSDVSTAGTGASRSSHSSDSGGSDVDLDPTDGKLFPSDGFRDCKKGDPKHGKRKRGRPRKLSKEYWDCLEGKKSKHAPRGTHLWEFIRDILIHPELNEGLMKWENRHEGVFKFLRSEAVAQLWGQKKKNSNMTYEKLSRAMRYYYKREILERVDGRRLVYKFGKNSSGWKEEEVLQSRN
# Method in brief: as §1
# CRX = CRX (Homo sapiens, UniProt O43186 1-299); settings: protein: recombinant; tags: N-terminal GST; dsDNA, one strand shown
# Chain of CRX (O43186 whole entry): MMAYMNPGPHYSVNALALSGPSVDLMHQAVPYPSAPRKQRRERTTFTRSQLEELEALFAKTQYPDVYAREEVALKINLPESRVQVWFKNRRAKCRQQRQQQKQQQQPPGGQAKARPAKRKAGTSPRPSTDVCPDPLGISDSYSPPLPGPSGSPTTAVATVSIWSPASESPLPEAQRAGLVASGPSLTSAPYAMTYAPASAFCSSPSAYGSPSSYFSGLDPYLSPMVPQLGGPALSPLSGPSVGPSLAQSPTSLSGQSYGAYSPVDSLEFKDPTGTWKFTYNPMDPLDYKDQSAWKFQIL
# Method in brief: as §1
# ETV1 = ETV1 (Homo sapiens, UniProt P50549 1-477); settings: protein: recombinant; tags: N-terminal GST; dsDNA, one strand shown
# Chain of ETV1 (P50549 whole entry): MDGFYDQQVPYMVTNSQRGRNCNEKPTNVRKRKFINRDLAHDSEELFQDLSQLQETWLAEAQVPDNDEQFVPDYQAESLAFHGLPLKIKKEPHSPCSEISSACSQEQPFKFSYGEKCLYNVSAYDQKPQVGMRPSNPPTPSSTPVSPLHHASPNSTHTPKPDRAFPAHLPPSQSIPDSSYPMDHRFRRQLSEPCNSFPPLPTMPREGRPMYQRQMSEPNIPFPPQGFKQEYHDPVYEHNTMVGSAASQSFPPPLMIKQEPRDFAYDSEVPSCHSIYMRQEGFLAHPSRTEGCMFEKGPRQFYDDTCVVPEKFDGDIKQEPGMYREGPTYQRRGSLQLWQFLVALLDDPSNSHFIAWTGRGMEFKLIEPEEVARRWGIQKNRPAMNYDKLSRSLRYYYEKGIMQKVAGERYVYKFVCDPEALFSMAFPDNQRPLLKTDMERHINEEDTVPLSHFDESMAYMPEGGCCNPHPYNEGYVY
# Method in brief: as §1
sequence,measurement,setting,value
CCTTGC,binding signal,FLI1,"1.31 fold enrichment (6-mer frequency, TF over GST control)"
same,binding signal,ELK1,"1.28 fold enrichment (6-mer frequency, TF over GST control)"
same,binding signal,GABPA,"1.33 fold enrichment (6-mer frequency, TF over GST control)"
same,binding signal,ERG,"1.2 fold enrichment (6-mer frequency, TF over GST control)"
same,binding signal,ELF1,"1.45 fold enrichment (6-mer frequency, TF over GST control)"
same,binding signal,EHF,"1.28 fold enrichment (6-mer frequency, TF over GST control)"
same,binding signal,SPI1,"1.27 fold enrichment (6-mer frequency, TF over GST control)"
same,binding signal,SPIB,"1.24 fold enrichment (6-mer frequency, TF over GST control)"
same,binding signal,ELK3,"1.16 fold enrichment (6-mer frequency, TF over GST control)"
same,binding signal,FEV,"1.27 fold enrichment (6-mer frequency, TF over GST control)"
same,binding signal,ETV5,"1.17 fold enrichment (6-mer frequency, TF over GST control)"
same,binding signal,HSF1,"1.04 fold enrichment (6-mer frequency, TF over GST control)"
same,binding signal,SPIC,"1.45 fold enrichment (6-mer frequency, TF over GST control)"
same,binding signal,ELF4,"1.27 fold enrichment (6-mer frequency, TF over GST control)"
same,binding signal,ELK4,"1.2 fold enrichment (6-mer frequency, TF over GST control)"
same,binding signal,ETV2,"1.44 fold enrichment (6-mer frequency, TF over GST control)"
same,binding signal,ELF3,"1.49 fold enrichment (6-mer frequency, TF over GST control)"
same,binding signal,CRX,"1.02 fold enrichment (6-mer frequency, TF over GST control)"
same,binding signal,ETV1,"1.33 fold enrichment (6-mer frequency, TF over GST control)"
